Laboratory results reported in PubChem BioAssay AID1671189 (National Center for Advancing Translational Sciences (NCATS), 2021).
Among all 1,100 compounds or so, about 70 (6%) were called active. Roughly 22% stayed inconclusive and do not appear here. Calls follow the shape of the dose curve; as a rule, active = well fitted curve in the direction sought with a large enough effect; inconclusive = small, poorly fitted or top-dose-only effect, or another doubt; inactive = no such curve, though single readings can be large or run the other way. The full list was thinned out, with actives kept by preference.

biological target: Polyunsaturated fatty acid lipoxygenase ALOX12 (Homo sapiens) (UniProt P18054); test: Confirmatory qHTS assay for inhibitors of human arachidonate 12S-lipoxygenase (ALOX12): Round 2; details: purified human 12-LOX, xylenol orange absorbance; series mostly up to 125 µM; activity change, negative = inhibition: at the top concentration
Sequence (P18054 whole entry, looked up): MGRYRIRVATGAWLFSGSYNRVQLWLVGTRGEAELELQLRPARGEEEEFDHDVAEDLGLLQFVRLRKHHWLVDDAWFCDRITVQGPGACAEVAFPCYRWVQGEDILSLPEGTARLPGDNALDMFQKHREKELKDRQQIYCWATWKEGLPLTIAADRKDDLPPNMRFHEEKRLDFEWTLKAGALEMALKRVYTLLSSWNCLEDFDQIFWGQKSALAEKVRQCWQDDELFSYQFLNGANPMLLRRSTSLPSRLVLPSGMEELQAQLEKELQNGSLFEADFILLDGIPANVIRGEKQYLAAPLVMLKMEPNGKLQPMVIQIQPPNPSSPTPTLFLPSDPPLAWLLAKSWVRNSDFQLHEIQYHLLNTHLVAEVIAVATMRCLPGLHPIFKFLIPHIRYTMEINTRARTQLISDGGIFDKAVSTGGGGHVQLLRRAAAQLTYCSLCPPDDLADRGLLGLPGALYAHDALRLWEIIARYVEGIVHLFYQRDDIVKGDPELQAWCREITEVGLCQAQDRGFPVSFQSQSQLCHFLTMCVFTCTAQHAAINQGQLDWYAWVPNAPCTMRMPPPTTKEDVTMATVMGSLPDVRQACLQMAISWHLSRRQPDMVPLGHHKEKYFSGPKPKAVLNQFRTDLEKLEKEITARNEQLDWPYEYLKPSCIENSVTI
Description: Assay Provider: Theodore R. Holman Ph.D. University of California, Santa Cruz, California Human lipoxygenase 12hLO is a member of the closely related lipoxygenase family of enzymes which catalyze the site-specific oxidation of arachidonic acid to various hormone precursor molecules and as such is a candidate for drug development in a variety of disease areas, such as cancer and inflammation. Inhibition of 12hLO activity was screened by utilizing arachidonic acid as a substrate. The extent of hydroperoxide product formation was measured by a secondary chromogenic reaction in which xylenol orange (XO, Sigma-Aldrich, cat. number 39,818-7) reacts with the ferric ions produced from the reaction between the hydroperoxide and ferrous ions. The Fe (III)-XO complex is characterized with red-shifted absorbance at 560 nm. A purified preparation of human 12hLO was supplied by Dr. Holman laboratory, University of California, Santa Cruz.
PROTOCOL TABLE SEQUENCE No. (e.g., 1, 2, 3, etc.); […] (e.g., Cells, Incubation, Reagent, etc.); VALUE; DESCRIPTION 1; Enzyme; 3 uL; 150 nM 12hLO enzyme solution dispensed in 1536-well Greiner black, clear bottom plates. 2; Compound; 23 nL; compounds and controls were added. 3; Incubate; 15 min; room temperature. 4; Substrate; 1 uL; 40 uM arachidonic acid (final concentration). 5; Incubate; 30 min; room temperature. 6; Reagent; 4 uL; Fe-XO solution was added to each well. 7; Incubation; 30 min; room temperature 8; Detector; absorbance; Read 1 at 405 nm absorbance using ViewLux (PerkinElmer) CCD imager. 9; Detector; absorbance; Read 2 at 573 nm absorbance using ViewLux (PerkinElmer) CCD imager. NOTES (numbers refer to sequence above) 1; 150 nM 12hLO (final concentration) in buffer solution (25 mM Hepes, 0.01% Triton X-100, pH 7.0) was dispensed in columns 1, 2, 5-48. Column 1 is neutral (100% activity). Buffer only was dispensed in columns 3 and 4 as no enzyme negative controls. The plates were covered with metal lids with gas-exchange holes. 2; Compounds were pin transferred via a Kalypsys Pin Tool (Wako USA) in column 5 - 48. Control compound was transferred in column 2, titration of nordihydroguaiaretic acid (NDGA, Sigma-Aldrich, N5023) with top concentration of 20 mM in DMSO then 1:3 dilution in duplicate. Dilution factor of 23 nL into 4 uL final assay volume. 3; Covered assay plates were incubated for 15 min at room temperature. 4; Substrate was added to start the reaction; 40 uM arachidonic acid (Sigma-Aldrich, St. Louis, MO) was dispensed throughout the plate. 6; Chromogenic detection reagent solution (divalent iron/xylenol orange, Fe-XO) was added to each well: 200 uM xylenol orange, 300 uM ferrous ammonium sulfate prepared freshly in 50 mM sulfuric acid. 8, 9; Two absorbance readouts were obtained at 405 nm and at 573 nm using a ViewLux high-throughput CCD plate imager (PerkinElmer). The 573 to 405 (Read 2 / Read 1) absorbance ratio was used to compute reaction progress.
% is scaled to controls: 0 for no effect and ±100 for the full control effect; potency is read from the fitted curve at half-maximal effect.

Potency, active:
COc1ccc(-c2noc([C@@H]3Cc4nc[nH]c4CN3C(=O)NC3CCCCC3)n2)cc1 10 µM, CC(=O)NC(c1ccco1)c1cc(Cl)c2cccnc2c1O (configuration not stated) 4.85 µM, CC(=O)NC(C)c1cc(F)c2cccnc2c1O (configuration not stated) 17.2 µM, CCCc1nc(C)cc(N2CCC(NCCc3ccc(Cl)cc3)CC2)n1 2.24 µM, CCOC(=O)Cn1c(=O)n(-c2ccccc2OC)c2nc(-c3ccccc3F)nc(C(N)=O)c21 11 µM, NC(=O)c1cccc(CN2CCC3(CC2)Cc2ccccc2N(C(=O)c2ccc(Cl)cc2)C3)c1 22.1 µM, CC(=O)NC(C)c1cc(Cl)c2cccnc2c1O (configuration not stated) 6.85 µM, CCC(=O)NC(c1cccs1)c1cc([N+](=O)[O-])c2cccnc2c1O (configuration not stated) 6.11 µM, Clc1ccc(NCCN2CCCC2)cc1 90.2 µM, CCCCNc1oc(-c2cccc3ccccc23)nc1C#N 19.3 µM, CC(=O)NC(c1cccs1)c1cc(Cl)c2cccnc2c1O (configuration not stated) 3.06 µM, O=C(NC1CCCCC1)O[C@@H]1CO[C@H]2[C@@H]1OC[C@@H]2n1nnnc1SCc1ccco1 7.08 µM

Activity change, negative = inhibition, inactive:
CCOCCCNc1ncnc2c1CN(C1CCNCC1)C(=O)CN2C -15.7%, O=Cc1ccccc1-c1ccc(O)cc1 -36% [at 233 µM], COc1cccc(N2C(=O)NC(=NC3CCCC3)C23CCCN(CC2CC2)C3)c1 (configuration not stated) -17.4%, CC(C)Nc1oc(-c2cccc3ccccc23)nc1C#N 11.9% [at 64.5 µM], O=C1NCc2ccccc2CC12CCN(Cc1c(F)cccc1F)C2 (configuration not stated) -25.4%, CSc1ccc(-c2ccc(C=O)cc2)cc1 -29.7% [at 233 µM], CCOC(=O)c1c(NC(=O)CSc2nnnn2-c2ccc(OC)cc2)sc(C)c1C -14.4% [at 64.5 µM], Cc1cc(C(=O)N2CCC(F)CC2)c2c(C3CCCN3)noc2n1 (configuration not stated) -10.6%, CN1CC(=O)N(C2CCNCC2)Cc2c(NCCc3cccc(F)c3)ncnc21 -18.2%, CN(C)CCCC(=O)N1Cc2ccccc2CC2(CCCCN2Cc2ccccc2)C1 (configuration not stated) -27.8%, CC(C)C[C@@H](N)C(=O)O -4.33%, O=Cc1ccc(-c2ccc(O)cc2)cc1 -27.2% [at 233 µM], CN1CC(=O)N(C2CCCNCC2)Cc2c1ncnc2N1CCC(N2CCCCC2)CC1 (configuration not stated) -3%, COc1ccc(N=C2S[C@H]3[C@H]([C@@H](O)[C@H](O)C[C@@H]3C(N)=O)N2CC2CCCCC2)cc1 -10.7% [at 64.5 µM], CC(C)Nc1ncnc2c1CN(C1CCCNC1)C(=O)CN2C (configuration not stated) -17.1%, COc1cccc(N2C(=O)NC(=NC3CCCCC3)C23CCCN(C(=O)c2ccccc2)C3)c1 (configuration not stated) -11.8%, CN1CCCC2(Cc3ccccc3CN(C(=O)c3ccc(Cl)cc3)C2)C1 (configuration not stated) -17.8%, CCCCc1ncc(-c2nccn2C2CCNC2)[nH]1 (configuration not stated) 21.1% [at 64.5 µM], COCCNC(=O)c1cc(C2CC2)nc2onc(C3CCCN3)c12 (configuration not stated) -17.5%, O=C1Nc2ccccc2CC12CN(CC1CCCC1)C2 13.7%, C=CCNc1oc(-c2cccc3ccccc23)nc1C#N 1.51% [at 64.5 µM], CN1CC(=O)N(C2CCCNCC2)Cc2c(NCc3cccs3)ncnc21 (configuration not stated) -21.3%, COc1ccc(-c2nc(C3CC3)nc3c2CCN(C(=O)c2ccc(C(F)(F)F)cc2)CC3)cc1 -23.3%, CC(C)c1ccc(CNC(=O)C2CCN(c3cc(C(F)(F)F)ncn3)CC2)cc1 3.84% [at 64.5 µM], O=C(N1CCCC1)N1CCN(c2ccc(Cl)nn2)C(=O)C1 -25.5%, COc1ccc(CN2Cc3[nH]cnc3C[C@H]2c2nc(-c3ccncc3)no2)cc1 30.2%, O=C(Nc1ccc(-c2cccc(F)c2)cc1)C1CCCN1Cc1cnc[nH]1 (configuration not stated) 13.7% [at 64.5 µM], CC(=O)N1CCn2cc(C(=O)N3CCOCC3)nc2C1 -9.94%, COc1ccc(N2CC3CCC(C2)N3C(=O)c2ccc3c(c2)OCO3)cc1 -19.9%, CC[C@@](N)(C(=O)O)c1ccc(C(=O)O)cc1 8.94%, O=C(O)c1cccc(-c2cnc3ccccc3c2)c1 -20.4%, NC(Cc1ccccc1)C(=O)N1CCC2(CC1)CN(C(=O)c1ccc(Cl)cc1)CCO2 (configuration not stated) -0.789%, COc1ccc(CNc2ncnc3c2CN(C2CCCNC2)C(=O)CN3C)cc1 (configuration not stated) -15.2%, COc1ccc(CN2CCCC23Cc2ccccc2CNC3=O)c(O)c1 (configuration not stated) -17.5%, O=C(c1ccccc1)N1CCn2c(nnc2C2CCNCC2)C1 -13.7%, Cc1nc(N2CCC(C(=O)NCc3ccc(C(C)C)cc3)CC2)cc(C(F)(F)F)n1 -13.4% [at 64.5 µM], CC(=O)NC1CC2(CCN(C(=O)Cc3c(C)noc3C)CC2)Oc2ccccc21 (configuration not stated) -16.9%, Cn1ccnc1C(O)c1cc2n(n1)CCN(S(=O)(=O)C1CC1)C2 (configuration not stated) 1.79% [at 64.5 µM], COC(=O)[C@@H]1Cc2nc[nH]c2CN1C1CCOCC1 10.7% [at 233 µM], C1CNCC(c2nc(C3CCOCC3)no2)C1 (configuration not stated) -7.31% [at 64.5 µM], COc1cccc([S+](=O)([O-])N2CC(Oc3ccc(F)c(F)c3)C2)c1 -5.6%, CNCc1ccccc1OC(F)(F)F -3.02%, CN1CC(=O)N(C2CCNCC2)Cc2c1ncnc2N1CCc2ccccc2C1 -19%, CCOCCNc1ncnc2c1CN(C1CCNCC1)C(=O)CN2C -10.1%, Cc1cccc(CN2CCN(Cc3nc(-c4ccco4)oc3C)C(C)C2=O)c1 (configuration not stated) -7.87% [at 64.5 µM], O=C(O)CCC(=O)N1Cc2ccccc2CC2(CCCN2Cc2cccnc2)C1 (configuration not stated) -6.82%, NCc1ccccc1-c1ccc(O)cc1 -3.22%, O=C(N1CCOCC1)N1CCCC1c1nnc2n1CCNC2 (configuration not stated) -9.23%, CCNC(=O)N[C@@H]1C=C[C@@H](c2c(C)nn(-c3ccc(OC)cc3)c2C)C1 2.01% [at 64.5 µM], COCc1cc(C[C@@H]2CC[C@H](O)[C@@H](CNC(=O)NC(C)C)O2)no1 -10.6% [at 64.5 µM], O=C1NC(=NC2CCCC2)C2(CCN(CC3CC3)C2)N1c1cccnc1 (configuration not stated) -8.29%, O=C(N1CCCCC1)N1CCCC(c2nnc3n2CCNC3)C1 (configuration not stated) -7.37%, COc1cccc(-c2ccc(CN)cc2)c1 -0.015%, CN(C)CCCC(=O)N1Cc2ccccc2CC2(CCCCN2CC2CCNCC2)C1 (configuration not stated) -14.8%, Cc1noc(C)c1C(=O)N1Cc2ccccc2CC2(CCCN(CC3CCNC3)C2)C1 (configuration not stated) -14.1%
